We go through six sequences from article PMC7862700, “An all-to-all approach to the identification of sequence-specific readers for epigenetic DNA modifications on cytosine”.

Assay in all cases: DAPPL (digital affinity profiling via proximity ligation, sequencing); 10 mM Tris-HCl pH 7.5, 50 mM NaCl, 1 mM DTT, 4% glycerol, room temperature, 30 min; GST-TFs on glutathione beads, 16-mer random dsDNA library, 0.1% formaldehyde crosslink after washing; high values mean tight binding
Holding throughout (details): protein: recombinant; tags: N-terminal GST; dsDNA, one strand shown

One assay has as its target T1, ERF (Homo sapiens, UniProt P50548 1-548).
T1 sequence: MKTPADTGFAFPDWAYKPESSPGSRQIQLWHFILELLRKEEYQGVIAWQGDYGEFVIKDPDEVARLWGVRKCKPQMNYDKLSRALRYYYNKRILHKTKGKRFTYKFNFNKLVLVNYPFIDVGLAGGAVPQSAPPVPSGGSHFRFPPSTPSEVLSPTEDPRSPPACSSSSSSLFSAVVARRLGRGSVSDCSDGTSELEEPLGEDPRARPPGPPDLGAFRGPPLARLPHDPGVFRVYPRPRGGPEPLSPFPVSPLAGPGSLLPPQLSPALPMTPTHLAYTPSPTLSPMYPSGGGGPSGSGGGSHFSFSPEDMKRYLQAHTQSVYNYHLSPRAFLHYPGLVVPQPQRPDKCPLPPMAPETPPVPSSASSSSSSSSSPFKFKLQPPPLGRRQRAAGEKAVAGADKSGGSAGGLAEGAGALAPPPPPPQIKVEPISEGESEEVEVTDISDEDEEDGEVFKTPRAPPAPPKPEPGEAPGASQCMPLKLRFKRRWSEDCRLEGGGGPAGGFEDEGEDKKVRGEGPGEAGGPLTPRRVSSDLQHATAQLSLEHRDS
The method in brief:
(§1)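 Sequencing on an Illumina NextSeq500 followed washing, crosslinking with 0.1% formaldehyde, proximity ligation (BsaI/T4 ligase, 1 h, 37 °C) and PCR amplification of pools that had been incubated for 30 min at room temperature with 200 nmole of a random double-stranded 16-mer DNA library in Tris/NaCl/DTT/glycerol buffer. Each pool held DNA-barcoded human transcription factors, expressed in yeast as GST fusions and captured on glutathione beads, plus a tag-only sample. Binding signal is a hexamer's read frequency for a factor divided by its frequency in the tag-only sample.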

A further assay addresses T2, ETV3L (Homo sapiens, UniProt Q6ZN32 1-361).
T2 sequence: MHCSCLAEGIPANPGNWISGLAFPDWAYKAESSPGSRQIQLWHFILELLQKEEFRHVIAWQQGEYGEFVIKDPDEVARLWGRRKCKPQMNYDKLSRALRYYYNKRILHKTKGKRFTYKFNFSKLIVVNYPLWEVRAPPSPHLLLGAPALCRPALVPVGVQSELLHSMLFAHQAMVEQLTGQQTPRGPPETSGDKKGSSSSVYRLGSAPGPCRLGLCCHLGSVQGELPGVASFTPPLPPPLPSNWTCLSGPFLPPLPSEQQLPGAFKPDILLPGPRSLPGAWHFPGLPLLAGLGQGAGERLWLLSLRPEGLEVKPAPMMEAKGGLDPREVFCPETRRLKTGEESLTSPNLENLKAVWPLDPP
In a few lines:
as §1

The target in another assay is T3, ETS2 (Homo sapiens, UniProt P15036 1-469).
T3 sequence: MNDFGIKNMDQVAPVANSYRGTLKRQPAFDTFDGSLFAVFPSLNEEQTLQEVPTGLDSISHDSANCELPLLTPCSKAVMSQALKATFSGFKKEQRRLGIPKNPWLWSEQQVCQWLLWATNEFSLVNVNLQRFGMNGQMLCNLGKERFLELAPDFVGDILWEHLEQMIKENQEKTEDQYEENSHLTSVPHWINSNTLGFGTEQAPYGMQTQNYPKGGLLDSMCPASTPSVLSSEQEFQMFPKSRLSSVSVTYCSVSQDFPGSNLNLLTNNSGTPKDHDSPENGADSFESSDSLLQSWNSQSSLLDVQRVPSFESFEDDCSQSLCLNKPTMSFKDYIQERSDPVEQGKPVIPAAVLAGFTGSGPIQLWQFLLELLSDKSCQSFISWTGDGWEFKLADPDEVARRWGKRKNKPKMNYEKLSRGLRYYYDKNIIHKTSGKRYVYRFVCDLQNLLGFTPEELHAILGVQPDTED
In a few lines: as §1

The target of a further assay is T4, SPDEF (Homo sapiens, UniProt O95238 1-335).
T4 sequence: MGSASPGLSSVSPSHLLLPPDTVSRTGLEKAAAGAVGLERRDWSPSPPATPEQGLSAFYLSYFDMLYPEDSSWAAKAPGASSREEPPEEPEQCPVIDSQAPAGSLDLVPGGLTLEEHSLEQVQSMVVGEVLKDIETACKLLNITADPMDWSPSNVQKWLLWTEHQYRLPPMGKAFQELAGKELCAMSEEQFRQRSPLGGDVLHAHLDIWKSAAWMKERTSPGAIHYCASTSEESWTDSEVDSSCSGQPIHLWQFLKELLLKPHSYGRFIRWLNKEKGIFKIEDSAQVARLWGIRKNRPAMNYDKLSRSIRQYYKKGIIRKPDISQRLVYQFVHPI
In a few lines: as §1

The next assay addresses T5, ETV7 (Homo sapiens, UniProt Q9Y603 1-341).
T5 sequence: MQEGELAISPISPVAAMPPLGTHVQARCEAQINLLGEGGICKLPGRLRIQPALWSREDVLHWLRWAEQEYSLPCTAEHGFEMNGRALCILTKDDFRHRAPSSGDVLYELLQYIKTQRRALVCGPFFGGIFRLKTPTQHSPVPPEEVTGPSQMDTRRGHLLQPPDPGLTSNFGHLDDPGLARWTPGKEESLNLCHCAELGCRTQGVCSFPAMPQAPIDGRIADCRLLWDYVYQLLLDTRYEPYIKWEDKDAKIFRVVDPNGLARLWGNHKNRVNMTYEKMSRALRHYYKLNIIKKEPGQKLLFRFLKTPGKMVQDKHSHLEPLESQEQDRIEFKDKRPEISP
In a few lines:
as §1

For a further assay, the target named is T6, ELF5 (Homo sapiens, UniProt Q9UKW6-2 1-255).
T6 sequence: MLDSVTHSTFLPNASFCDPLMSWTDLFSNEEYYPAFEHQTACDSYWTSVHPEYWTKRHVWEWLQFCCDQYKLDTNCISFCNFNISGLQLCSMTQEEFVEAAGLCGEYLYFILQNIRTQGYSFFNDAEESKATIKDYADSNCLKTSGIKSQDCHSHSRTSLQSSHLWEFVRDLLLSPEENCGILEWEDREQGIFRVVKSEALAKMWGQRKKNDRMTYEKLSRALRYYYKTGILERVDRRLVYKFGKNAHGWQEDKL
The method in brief: as §1

In another assay the target is T7, ETV3 (Homo sapiens, UniProt P41162-2 1-143).
T7 sequence: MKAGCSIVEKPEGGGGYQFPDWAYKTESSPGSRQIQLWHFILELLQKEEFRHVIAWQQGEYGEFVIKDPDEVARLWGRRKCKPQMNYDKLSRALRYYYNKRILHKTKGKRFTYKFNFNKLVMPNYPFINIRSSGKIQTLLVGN
In a few lines:
as §1

The target in another assay is ETV6 (Homo sapiens, UniProt P41212 1-452). In a few lines: as §1
Sequence of ETV6 (P41212 whole entry): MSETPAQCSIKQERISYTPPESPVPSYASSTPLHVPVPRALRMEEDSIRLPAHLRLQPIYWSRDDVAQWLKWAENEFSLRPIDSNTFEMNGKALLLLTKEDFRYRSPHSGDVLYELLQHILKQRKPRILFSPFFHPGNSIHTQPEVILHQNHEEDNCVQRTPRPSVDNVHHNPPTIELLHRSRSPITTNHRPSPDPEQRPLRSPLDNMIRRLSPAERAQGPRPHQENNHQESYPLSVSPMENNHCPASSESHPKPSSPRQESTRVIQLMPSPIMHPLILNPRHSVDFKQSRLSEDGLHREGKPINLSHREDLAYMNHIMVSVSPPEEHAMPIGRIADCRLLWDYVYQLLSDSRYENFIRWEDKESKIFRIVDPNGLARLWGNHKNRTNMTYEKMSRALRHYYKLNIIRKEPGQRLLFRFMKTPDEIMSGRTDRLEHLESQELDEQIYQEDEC

For the sequence CATCAC, the binding signal was 1.17 fold enrichment (6-mer frequency, TF over GST control) with ERF; 1.07 fold enrichment (6-mer frequency, TF over GST control) in the assay with ETV3L; 1.12 fold enrichment (6-mer frequency, TF over GST control) with ETS2; 1.15 fold enrichment (6-mer frequency, TF over GST control) with SPDEF; 1.08 fold enrichment (6-mer frequency, TF over GST control) in the assay with ETV7; 1.11 fold enrichment (6-mer frequency, TF over GST control) with ELF5. Also, the binding signal with ETV3 was 1.13 fold enrichment (6-mer frequency, TF over GST control); with ETV6 it was 1.13 fold enrichment (6-mer frequency, TF over GST control).
On to GTTTTC, for which the binding signal with ERF was 1.34 fold enrichment (6-mer frequency, TF over GST control); with ETV3L, 1.27 fold enrichment (6-mer frequency, TF over GST control); with ETS2, 1.16 fold enrichment (6-mer frequency, TF over GST control); with SPDEF it was 1.08 fold enrichment (6-mer frequency, TF over GST control); with ETV7 it was 1.36 fold enrichment (6-mer frequency, TF over GST control); in the assay with ELF5, 1.31 fold enrichment (6-mer frequency, TF over GST control). The binding signal is 1.29 fold enrichment (6-mer frequency, TF over GST control) with ETV3 and 1.23 fold enrichment (6-mer frequency, TF over GST control) with ETV6.
As for CTTGTC, the binding signal in the assay with ERF was 1.44 fold enrichment (6-mer frequency, TF over GST control); with ETV3L it was 1.25 fold enrichment (6-mer frequency, TF over GST control); with ETS2, 1.24 fold enrichment (6-mer frequency, TF over GST control); in the assay with SPDEF, 1.35 fold enrichment (6-mer frequency, TF over GST control); with ETV7, 1.25 fold enrichment (6-mer frequency, TF over GST control); with ELF5 it was 1.3 fold enrichment (6-mer frequency, TF over GST control). The binding signal with ETV3 is 1.31 fold enrichment (6-mer frequency, TF over GST control); with ETV6, 1.25 fold enrichment (6-mer frequency, TF over GST control).
For CCCTCT, the binding signal is 1.41 fold enrichment (6-mer frequency, TF over GST control) in the assay with ERF; 1.3 fold enrichment (6-mer frequency, TF over GST control) with ETV3L; 1.36 fold enrichment (6-mer frequency, TF over GST control) with ETS2; 1.17 fold enrichment (6-mer frequency, TF over GST control) with SPDEF; 1.27 fold enrichment (6-mer frequency, TF over GST control) with ETV7; 1.29 fold enrichment (6-mer frequency, TF over GST control) with ELF5. Moreover, the binding signal with ETV3 was 1.4 fold enrichment (6-mer frequency, TF over GST control); with ETV6 it was 1.31 fold enrichment (6-mer frequency, TF over GST control).
On to AATTGG, for which the binding signal with ERF is 1.26 fold enrichment (6-mer frequency, TF over GST control); with ETV3L, 1.33 fold enrichment (6-mer frequency, TF over GST control); with ETS2 it was 1.33 fold enrichment (6-mer frequency, TF over GST control); in the assay with SPDEF, 1.31 fold enrichment (6-mer frequency, TF over GST control); with ETV7, 1.42 fold enrichment (6-mer frequency, TF over GST control); with ELF5 it was 1.35 fold enrichment (6-mer frequency, TF over GST control). For the same sequence, the binding signal was 1.28 fold enrichment (6-mer frequency, TF over GST control) in the assay with ETV3 and 1.44 fold enrichment (6-mer frequency, TF over GST control) with ETV6.
On to ATGCGG, for which the binding signal with ERF is 1.12 fold enrichment (6-mer frequency, TF over GST control); with ETV3L, 1.25 fold enrichment (6-mer frequency, TF over GST control); with ETS2, 1.32 fold enrichment (6-mer frequency, TF over GST control); in the assay with SPDEF, 1.32 fold enrichment (6-mer frequency, TF over GST control); in the assay with ETV7 it was 1.25 fold enrichment (6-mer frequency, TF over GST control); in the assay with ELF5 it was 1.21 fold enrichment (6-mer frequency, TF over GST control). Also, the binding signal with ETV3 is 1.45 fold enrichment (6-mer frequency, TF over GST control); with ETV6, 1.26 fold enrichment (6-mer frequency, TF over GST control).
